We go through 38 compounds from PubChem BioAssay (NCATS).

Records with an inconclusive call do not appear. Unmarked numbers belong to inactive results. Calls of active or inactive are those of the source. Calls come from the whole dose curve; tested in HEK293 reporter line.
% is set by controls: 0 for no effect and ±100 for the full control effect; potency is the fitted concentration of half-maximal effect.

The nature of this assay: qHTS for Inhibitors of the Functional Ribonucleoprotein Complex (vRNP) of Lassa (LASV) Arenavirus: Viability assay - alamar blue signal for LASV Primary Screen (AID 1347083). Note: nearly all actives have a fitted effect of over 80% in size. The settings on record: cell viability, alamar blue fluorescence (LASV minigenome counter-screen); series mostly up to 57.5 µM; activity change, negative = reduced viability: at the top concentration.
Regarding `COc1ccc2c3n(c(=NC(=O)c4cccnc4)nc2c1OC)CCN3`, the Potency is 1.53 µM (active).

`COc1ccc(-c2c(-c3ccc(O)cc3O)n[nH]c2C)cc1`: the “activity change, negative = reduced viability” value was -15% [at 115 µM].

Regarding `C[C@]1(CO)CN(c2cc(C(=O)Nc3ccc4c(c3)-c3c(c(C(N)=O)nn3-c3ccc(F)cc3)CC4)c(Cl)cn2)C[C@@]1(C)CO`, the Potency is 1.72 µM (active).

On to `COc1cc2nc(N3CCCN(C)CC3)nc(NC3CCN(Cc4ccccc4)CC3)c2cc1OC`, for which the Potency is 0.611 µM (active).

`CCN1CCN(CC(=O)Nc2ccc(-c3cccc4c(=O)cc(N5CCOCC5)oc34)c3sc4ccccc4c23)CC1`: the Potency is 0.544 µM (active).

With `CCc1cncnc1N1CCN(Cc2nc3ccc(C(F)(F)F)cc3[nH]2)CC1`, the “activity change, negative = reduced viability” value was -27.8%.

As to `Cc1cc(Nc2cc(N3CCN(C)CC3)nc(Sc3ccc(NC(=O)C4CC4)cc3)n2)n[nH]1`, the Potency was 19.3 µM (active).

Regarding `Cc1ccc(C(=O)Nc2ccc(CN3CCN(C)CC3)c(C(F)(F)F)c2)cc1C#Cc1cnc2cccnn12`, the Potency was 1.22 µM (active).

On to `Cc1nc(N)sc1-c1ccnc(Nc2ccc(N3CCOCC3)cc2)n1`, for which the Potency was 7.69 µM (active).

For the compound `Nc1ccccc1NC(=O)c1ccc(CNC(=O)OCc2cccnc2)cc1`, the Potency was 12.2 µM (active).

With `CCn1c(-c2nonc2N)nc2c(C#CC(C)(C)O)ncc(OC[C@H]3CCCNC3)c21`, the Potency is 0.0611 µM (active).

Take `Cc1cc(Nc2cc(N3CCN(C)CC3)nc(C=Cc3ccccc3)n2)n[nH]1`: the Potency is 8.85 µM (active).

As for `COc1cccc2cc(-c3nc(C4CCC(C(=O)O)CC4)n4ncnc(N)c34)[nH]c12` (stereo not drawn), the Potency was 0.611 µM (active).

`COc1ccccc1[C@H](c1cccc2ccccc12)[C@@](C)(C#N)C(=O)N1CCC(c2cccc(C(F)(F)F)c2)CC1`: the Potency is 21.7 µM (active).

Take `CCOc1cc(C(=O)Nc2ccc(Cl)c(-c3nc4ccccc4[nH]3)c2)cc(OCC)c1OCC`: the Potency is 17.2 µM (active).

For `CC1(O)CC(c2nc(-c3ccc4ccc(-c5ccccc5)nc4c3)c3c(N)nccn23)C1` (stereo not drawn), the Potency was 5.44 µM (active).

On to `CC[C@H](Nc1ncnc2nc[nH]c12)c1nc2cccc(F)c2c(=O)n1-c1ccccc1`, for which the Potency was 24.3 µM (active).

With `Nc1nc(Nc2ccc(S(N)(=O)=O)cc2)nn1C(=O)c1c(F)cccc1F`, the Potency is 24.3 µM (active).

Regarding `CN(c1ncccc1CNc1nc(Nc2ccc3c(c2)CC(=O)N3)ncc1C(F)(F)F)S(C)(=O)=O`, the Potency was 24.3 µM (active).

With `Nc1ccc(C(=O)c2cc3c(ccc4ccccc43)[nH]2)cc1`, the Potency was 17.2 µM (active).

Take `CCOc1cc(N2CCC(O)CC2)ccc1Nc1ncc2c(n1)N(C)c1ccccc1C(=O)N2C`: the Potency is 7.69 µM (active).

On to `O=C(C=Cc1cccc(S(=O)(=O)Nc2ccccc2)c1)NO`, for which the Potency is 25 µM (active).

Take `Cn1cc(-c2[nH]c3cc(NC(=O)[C@H](N)C4CCCCC4)cc4c3c2C=NNC4=O)cn1`: the Potency was 3.43 µM (active).

In the case of `CCCS(=O)(=O)Nc1ccc(F)c(C(=O)c2c[nH]c3ncc(Cl)cc23)c1F`, the Potency is 12.2 µM (active).

In the case of `CC(C)c1ccc(Cn2ccc3c4c(N)nc(NC5CC5)nc4ccc32)cc1`, the Potency was 7.69 µM (active).

For the compound `CC[C@@H]1C(=O)N(C)c2cnc(Nc3ccc(C(=O)NC4CCC(N5CCN(CC6CC6)CC5)CC4)cc3OC)nc2N1C(C)C` (stereo partly drawn), the Potency was 0.0968 µM (active).

Consider `Cc1cccc(Nc2nc(N[C@@H]3CCCC[C@H]3N)ncc2C(N)=O)c1`, for which the Potency was 4.85 µM (active).

On to `Cc1ccc(C(=O)N(CCCN)[C@@H](c2nc3cc(Cl)ccc3c(=O)n2Cc2ccccc2)C(C)C)cc1`, for which the “activity change, negative = reduced viability” value is -75.6%.

Turning to `CN1CCN(c2ccc3nc(-c4c(N)c5c(F)cccc5[nH]c4=O)[nH]c3c2)CC1`, the Potency was 2.17 µM (active).

`COc1cccc2nc(-c3cccs3)nc(NN3C(=O)C=C(C)C3=O)c12`: the Potency is 2.73 µM (active).

Consider `O=C1C(Cl)=C(NCCN2CCOCC2)C(=O)c2ncccc21`, for which the Potency was 34.3 µM (active).

Take `COc1cc2ncn(-c3cc(OCc4ccccc4C(F)(F)F)c(C(N)=O)s3)c2cc1OC`: the Potency was 1.72 µM (active).

Take `CC(C)CC(=O)Nc1n[nH]c2c1CN(C(=O)C1CCN(C)CC1)C2(C)C`: the “activity change, negative = reduced viability” value is -115%.

For `CC(C)(C)OC(=O)Nc1ccc(-c2cc(C(=O)NCCCCCCC(=O)NO)no2)cc1`, the Potency was 17.2 µM (active).

Take `CN1[C@H]2CC(O)C[C@H]1[C@H]1O[C@H]12` (stereo partly drawn): the Potency is 27.3 µM (active).

For the compound `COC(=O)Nc1ccc(-c2nc(N3CCOCC3)c3cnn(C4CCN(C(=O)OC)CC4)c3n2)cc1`, the “activity change, negative = reduced viability” value is -134%.

As to `Cc1[nH]c2ccccc2c1CCNCc1ccc(C=CC(=O)NO)cc1`, the Potency is 0.863 µM (active).

As to `COc1cc2c(Oc3ccc(NC(=O)C4(C(=O)Nc5ccc(F)cc5)CC4)cc3F)ccnc2cc1OCCCN1CCOCC1`, the Potency is 21.7 µM (active).
